# Results taken from PubChem BioAssay (NCI).
# About 83,000 compounds went through this panel and 20% of them were active in at least one assay; those are over-represented in the sample as a whole.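 Single-concentration screen, 48 h exposure, 96-well plates. Endpoint: percent growth. Below 10 = active.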 A number with no mark means an inactive call. Activity calls are given as the source filed them.
# What was measured:
# Assay in all cases: NCI-60 one-dose screen, 48 h (100 = growth as untreated, 0 = no growth, -100 = all killed)
# Details in all cases: 10 µM unless noted
# [1] = test system: DU-145 prostate
# [2] = test system: K-562 leukemia
# [3] = test system: MALME-3M melanoma
# [4] = test system: MDA-MB-231 breast
# [5] = test system: RXF 393 renal
# [6] = test system: SF-268 CNS
# [7] = test system: SF-295 CNS
# [8] = test system: SF-539 CNS
# [9] = test system: UACC-257 melanoma
# [10] = test system: M14 melanoma
# [11] = test system: HCT-15 colon
# [12] = test system: HT29 colon
# [13] = test system: SNB-75 CNS
# [14] = test system: SNB-19 CNS
# [15] = test system: PC-3 prostate
# [16] = test system: SK-MEL-5 melanoma
# [17] = test system: UACC-62 melanoma
# [18] = test system: LOX IMVI melanoma
# [19] = test system: SK-MEL-28 melanoma
# [20] = test system: U251 CNS
Structure (SMILES),growth [1],growth [2],growth [3],growth [4],growth [5],growth [6],growth [7],growth [8],growth [9],growth [10],growth [11],growth [12],growth [13],growth [14],growth [15],growth [16],growth [17],growth [18],growth [19],growth [20] [%]
Cc1ncn(-c2ccc(/C=N/Nc3ccnc4cc(Cl)ccc34)cc2)c1C,8.97% (active),0.733% (active),-88.7% (active),-16.8% (active),-43.7% (active),21.5%,-72.5% (active),-60.7% (active),-67.2% (active),-88.5% (active),-59.4% (active),-77.5% (active),-24.2% (active),42.3%,-21.3% (active),-19.7% (active),-74.4% (active),-88.9% (active),-79.3% (active),–
O=S1SC(c2ccccc2)=NN1c1cc(F)cc(F)c1 (stereo not drawn),57.2%,22.5%,75.5%,69.4%,52.2%,54.3%,52.1%,60.6%,69.3%,20.6%,28.7%,98.9%,74.9%,49.8%,–,50.4%,29.1%,38.1%,46.4%,20.3
Clc1ccc2c(N/N=C/c3c[nH]c4ccccc34)ccnc2c1,-90.2% (active),-22.1% (active),-95.8% (active),-83.5% (active),-87.2% (active),-58.4% (active),-85.3% (active),-86.7% (active),-91.8% (active),-89.3% (active),-82.7% (active),-72.3% (active),-96.2% (active),-92.4% (active),-81% (active),-98.4% (active),-61.7% (active),-92.9% (active),-92.7% (active),–
O=c1c2cc(-c3ccc(F)cc3F)ccc2n(O)c(=O)n1-c1cccc(C(F)(F)F)c1,25.5%,3.41% (active),-12.2% (active),-10.3% (active),3.38% (active),17.4%,-11.2% (active),21.1%,-8.3% (active),17.6%,10.5%,62.9%,-19.4% (active),10.5%,-0.871% (active),-59.7% (active),-0.381% (active),12.5%,27.2%,–
Oc1[nH]c2ccc(Cl)cc2c1N=Nc1nc(N=Nc2c(O)[nH]c3ccc(Cl)cc23)nc(N2CCCCC2)n1,68%,39.3%,58.8%,64.5%,86.8%,54.5%,24.3%,79.5%,105%,81.1%,88.4%,39.3%,95.3%,42.1%,–,87%,88.5%,24.6%,97.5%,19.8
CCN(CC)c1ccc(/C=N/NC(=O)c2ccc(S(N)(=O)=O)cc2)cc1,34.7%,14.7%,8.81% (active),38.3%,-6.07% (active),29.4%,16%,17%,2.22% (active),-1.23% (active),20.4%,30.8%,71.1%,36.9%,43.8%,-0.119% (active),15.7%,0.095% (active),22.5%,–
CCN(CC)CCOc1ccc(C(=C(C)c2ccc(OC)cc2)c2ccc(OCCN(CC)CC)cc2)cc1,37.8%,-12.4% (active),-92.1% (active),-54.3% (active),-77.8% (active),6.51% (active),-64.1% (active),-88.2% (active),-67.2% (active),-70.4% (active),-27.1% (active),-28.1% (active),30.5%,11.9%,17%,-94.1% (active),-81.6% (active),-77.9% (active),-83.7% (active),–
